Assay [1] relates to XIP peptide (Xip251-270) binding. The assay is described as follows: XIP fragment 251-270 binding compounds – biochemical, small-molecule microarray, fluorescence 635/667 nm, 0.1 µg/mL protein, primary screen (AID 1182). As to conditions: fluorescent protein binding, 635 nm, higher = more signal, called active from +8 up or from −8 down.
Assay [2] relates to XIP peptide (Xip251-270). The assay is described as follows: compounds binding XIP fragment 251-270 – biochemical, small-molecule microarray, fluorescence 635/667 nm, 0.5 µg/mL protein, primary screen (AID 1183). As to conditions: fluorescence 635 nm, higher = more signal.
Assay [3] is described as follows: blood-stage malaria parasite viability loss – strain 3D7, DAPI fluorescence, 100 nL, primary screen (AID 1184).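 Note: parasites grown inside human red blood cells in medium with human serum.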 As to conditions: P. falciparum 3D7 growth, 3 d, higher = more signal.
The target in assay [4] is Homeobox protein Hox-A13 (Mus musculus) (UniProt Q62424). The assay is described as follows: disruptors of Hoxa13 oligonucleotide interaction – biochemical, fluorescence polarization, labeled oligonucleotide, primary screen (AID 1185). To be noted: Hoxa13:DNA binding, 15 min, higher = more signal, called active from +8 up or from −8 down.
Homeobox protein Hox-A13 (Mus musculus), sequence (Q62424 whole entry, looked up): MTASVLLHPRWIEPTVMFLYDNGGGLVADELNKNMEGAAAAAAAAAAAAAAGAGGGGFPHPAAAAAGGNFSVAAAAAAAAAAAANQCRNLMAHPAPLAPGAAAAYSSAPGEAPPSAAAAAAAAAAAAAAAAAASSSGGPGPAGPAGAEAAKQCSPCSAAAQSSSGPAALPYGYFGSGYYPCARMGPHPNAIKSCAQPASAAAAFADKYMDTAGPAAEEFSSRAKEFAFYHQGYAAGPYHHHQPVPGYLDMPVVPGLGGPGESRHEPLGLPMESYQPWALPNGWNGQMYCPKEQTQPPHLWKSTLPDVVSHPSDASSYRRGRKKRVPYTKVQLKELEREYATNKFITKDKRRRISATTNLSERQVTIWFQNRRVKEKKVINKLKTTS
Assay [5] in a line: blockers of DNA damage checkpoint Chk1 activation – imaging, HeLa, hydroxyurea, phospho-Chk1 antibody, percent positive cells, primary screen (AID 1186). As to conditions: hydroxyurea-induced phospho-Chk1 immunofluorescence imaging, higher = more signal.
A short description of assay [6]: blockers of DNA damage checkpoint Chk1 activation – imaging, HeLa, hydroxyurea, phospho-Chk1 nuclear intensity, primary screen (AID 1187). As to conditions: hydroxyurea-induced phospho-Chk1 immunofluorescence imaging, higher = more signal.

Active and inactive are the calls of the source. Unless noted, the rule behind the calls is not given here.

Turning to `COC(=O)c1c(CC[C@@H](CO)NC(=O)N[C@H](Cc2ccccc2)Cn2cc(-c3ccccc3N)nn2)oc(C(C)=O)c1C(=O)OC`, the composite z-score in assay [1] is 0.0074 (inactive); in assay [2], 0.0678. Also, the z-score in assay [3] is -1.29; in assay [4], -5.26 (inactive); in assay [5], -0.125 (inactive); in assay [6], 0.189 (inactive).

Regarding `COCCCNC(=O)[C@@]1(Sc2ccc(C)cc2)CC(=O)N(Cc2ccccc2)[C@@H]1c1ccc(CO)cc1I`, the composite z-score was -0.453 (inactive) in assay [1] and 0.423 in assay [2]. The z-score in assay [3] was -0.0893; in assay [4] it was -2.08 (inactive); in assay [5], 0.442 (inactive); in assay [6], 1.03 (inactive).

With `O=C1O[C@@H](c2ccccc2)[C@@H](c2ccccc2)N2[C@@H](c3ccc(OCCO)cc3)[C@]3(C(=O)Nc4ccc(C#CCCO)cc43)[C@@H](C(=O)N3CCCCCCC3)[C@H]12`, the composite z-score in assay [1] is 2.93 (inactive); in assay [2], 0.883. Further, the z-score in assay [3] was -2.22; in assay [4], -12.2 (active); in assay [5], -0.148 (inactive); in assay [6] it was 0.224 (inactive).

In the case of `COc1ccc(CCNC(=O)[C@@H]2c3ccccc3C(=O)N(c3ccc(C)cn3)[C@H]2c2ccc(CO)cc2)cc1`, the composite z-score in assay [1] is -1.02 (inactive); in assay [2], 0.843. The z-score in assay [3] is -0.183; in assay [4] it was -1.78 (inactive); in assay [5], 0.274 (inactive); in assay [6] it was 0.259 (inactive).

`COCCOC(=O)N1C(=O)[C@@]2(c3cc(C#Cc4ccc(OC)cc4)ccc31)[C@H](c1ccc(O)cc1)N1[C@H](c3ccccc3)[C@H](c3ccccc3)OC(=O)[C@H]1[C@@H]2C(N)=O`: the composite z-score is -0.0296 (inactive) in assay [1] and 0.754 in assay [2]. The z-score in assay [3] is -0.687; in assay [4], -1.15 (inactive); in assay [5], -0.425 (inactive); in assay [6], -0.461 (inactive).

Regarding `C=CCNC(=O)[C@H]1[C@@H]2C(=O)O[C@@H](c3ccccc3)[C@@H](c3ccccc3)N2[C@@H](c2ccc(O)cc2)[C@]12C(=O)N(C(=O)OCCOC)c1ccc(C#CC3=CCCCC3)cc12`, the values for the composite z-score in assay [1] and in assay [2] were 0.514 (inactive) and 0.834, respectively. Moreover, the z-score in assay [3] was -0.919; in assay [4] it was -0.216 (inactive); in assay [5] it was -0.411 (inactive); in assay [6], -0.376 (inactive).

Take `CC(C)C[C@@H]1NC(=O)[C@H]2C[C@@H](C(=O)O)[C@@H](c3ccc(O)cc3)N2C1=O`: the composite z-score in assay [1] was 0.0473 (inactive); in assay [2], 0.86. The z-score in assay [3] is -0.251; in assay [4], -2.19 (inactive); in assay [5], -0.523 (inactive); in assay [6] it was -0.332 (inactive).

`COCCOC(=O)N1C(=O)[C@@]2(c3ccccc31)[C@H](C(N)=O)[C@H]1C(=O)O[C@H](c3ccccc3)[C@H](c3ccccc3)N1[C@@H]2c1ccccc1OCCO`: the composite z-score in assay [1] was 3 (inactive); in assay [2] it was 0.801. Moreover, the z-score in assay [3] was -0.418; in assay [4], -4.4 (inactive); in assay [5] it was 0.228 (inactive); in assay [6] it was 0.42 (inactive).

For `O=C1O[C@@H](c2ccccc2)[C@@H](c2ccccc2)N2[C@@H](c3ccc(OCCO)cc3)[C@]3(C(=O)Nc4ccccc43)[C@@H](C(=O)N3CCN(c4ncccn4)CC3)[C@H]12`, the results for the composite z-score in assay [1] and in assay [2] were 0.0629 (inactive) and 0.812, respectively. In addition, the z-score in assay [3] was -2.11; in assay [4], 1.84 (inactive); in assay [5], 0.189 (inactive); in assay [6], 0.644 (inactive).

In the case of `CC(C)c1ccc(NN2C(C(O)c3ccc4c(c3)OCO4)C=CC3C(=O)N(c4ccccc4)C(=O)C32)cc1` (configuration not stated), the figures for the composite z-score in assay [1] and in assay [2] were 0.803 (inactive) and 0.665, respectively. In addition, the z-score in assay [3] was -0.121; in assay [4], -1.45 (inactive); in assay [5], -0.575 (inactive); in assay [6] it was -0.575 (inactive).

With `Cc1ccc(S[C@]2(C(=O)O)CC(=O)N(Cc3ccccc3)[C@@H]2c2ccc(CO)cc2I)cc1`, the composite z-score in assay [1] is 0.233 (inactive); in assay [2], 0.564. The z-score in assay [3] was -0.58; in assay [4] it was -2.92 (inactive); in assay [5], -0.123 (inactive); in assay [6] it was -0.134 (inactive).

As for `[N-]=[N+]=NCc1ccccc1C[C@]1(C(=O)NCc2ccccc2)N=C(c2ccc(OCCCO)cc2)O[C@H]1c1ccccc1N=[N+]=[N-]`, the results for the composite z-score in assay [1] and in assay [2] were -0.649 (inactive) and 0.344, respectively. The z-score is -2.52 in assay [3], 0.378 (inactive) in assay [4], -0.278 (inactive) in assay [5] and -0.2 (inactive) in assay [6].

Regarding `COCCOC(=O)N1C(=O)[C@@]2(c3cc(C#Cc4ccc(OC)cc4)ccc31)[C@H](C(=O)N1CCN(c3ncccn3)CC1)[C@H]1C(=O)O[C@H](c3ccccc3)[C@H](c3ccccc3)N1[C@@H]2c1ccc(OCCO)cc1`, the composite z-score was 0.115 (inactive) in assay [1] and 0.43 in assay [2]. Moreover, the z-score was -1.49 in assay [3], 1.38 (inactive) in assay [4], -0.102 (inactive) in assay [5] and -0.0346 (inactive) in assay [6].

In the case of `[N-]=[N+]=NCc1ccccc1[C@@H]1OC(c2ccc(OCCCO)cc2)=N[C@]1(Cc1ccccc1)C(=O)N1CCOCC1`, the composite z-score in assay [1] was 0.713 (inactive); in assay [2], 0.841. For the same compound, the z-score in assay [3] was -2.33; in assay [4] it was -4.99 (inactive); in assay [5], -0.449 (inactive); in assay [6], -1.03 (inactive).

On to `C[N+](C)(C)CCCCCCNC(=O)[C@@H]1C[C@@H]2C(=O)N3CCC[C@H]3C(=O)N2[C@@H]1c1cccc(OCCO)c1`, for which the values for the composite z-score in assay [1] and in assay [2] were -0.113 (inactive) and 0.697, respectively. The z-score in assay [3] was -0.204; in assay [4], -4.95 (inactive); in assay [5], -0.173 (inactive); in assay [6], -0.0252 (inactive).

`Cc1ccc(F)cc1S(=O)(=O)N[C@@H]1CCN(Cc2ccc(CC(C)C)cc2)C1`: the composite z-score is -0.112 (inactive) in assay [1] and -0.583 in assay [2]. Moreover, the z-score is -1.66 in assay [3], -4.52 (inactive) in assay [4], -0.496 (inactive) in assay [5] and -0.724 (inactive) in assay [6].

Take `COCCOC(=O)N1C(=O)[C@@]2(c3cc(C#CCNC(N)=O)ccc31)[C@H](c1ccccc1OCCO)N1[C@H](c3ccccc3)[C@H](c3ccccc3)OC(=O)[C@H]1[C@@H]2C(=O)N1CCN(c2ncccn2)CC1`: the composite z-score is 0.521 (inactive) in assay [1] and 0.787 in assay [2]. The z-score in assay [3] is -2.09; in assay [4], -0.789 (inactive); in assay [5] it was -0.44 (inactive); in assay [6] it was -0.438 (inactive).
